Source: PubChem BioAssay (National Center for Advancing Translational Sciences (NCATS))
CHX counter: counter-screen for Shiga toxin inhibitors: cycloheximide protein synthesis inhibition; cell reporter, cycloheximide protein synthesis inhibition counterscreen; max response, %; 300,000 tested, 12% active; AID 2314; in the data active means max response mostly above about 13%, no sharp cut-off; inactive means mostly below about 14%; further: read at 38.3 µM for the half of the compounds with a filed dose; 0% is about no effect
SARS PLpro yeast: inhibitors of SARS-CoV papain-like protease in yeast. AID 485353. 330,000 tested, 0.19% active. S. cerevisiae expressing SARS-CoV PLpro, growth rescue. Potency, µM (series often up to 32.9 µM), for the others: at the highest dose activity, positive = growth rescue, usual class: activators; calls by dose curve; further: potency means the concentration at half of the fitted maximal effect; 0% is about no effect; nearly all actives have a fitted effect of over 55% in size
AmpC detergent: AmpC beta-lactamase inhibition with detergent present | P00811 | AmpC hydrolysis of nitrocefin, absorbance 480 nm, 0.01% Triton | Potency, µM (top dose mostly 114 µM), for the others: at the top dose activity change, negative = inhibition, usual class: inhibitors | 370,000 tested, 0.041% active;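 further: potency means the concentration at half of the fitted maximal effect; 0% = no-compound wells and -100% = no-enzyme wells; nearly all actives have a fitted effect of over 25% in size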
Target sequence (P00811 whole entry, looked up): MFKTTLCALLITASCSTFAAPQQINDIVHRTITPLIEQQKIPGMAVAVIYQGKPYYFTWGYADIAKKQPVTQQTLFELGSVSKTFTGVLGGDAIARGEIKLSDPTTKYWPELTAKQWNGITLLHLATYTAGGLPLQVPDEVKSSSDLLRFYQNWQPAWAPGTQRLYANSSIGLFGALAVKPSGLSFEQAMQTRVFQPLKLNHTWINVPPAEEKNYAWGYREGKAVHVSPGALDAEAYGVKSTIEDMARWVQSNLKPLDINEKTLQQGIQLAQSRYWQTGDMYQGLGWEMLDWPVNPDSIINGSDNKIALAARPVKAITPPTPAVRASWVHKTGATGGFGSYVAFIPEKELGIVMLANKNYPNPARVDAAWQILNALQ
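AmpC (5.3 nM in the dispensed reagent) in 20 mM phosphate pH 7.0 with 0.01% (detergent screen) or 0.0001% Triton X-100 was preincubated with compounds for 15 min at room temperature. Nitrocefin was then added from an 800 uM solution, and hydrolysis was followed at 480 nm.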
AMA1 RON2 block: disrupts binding of P. falciparum AMA1 to RON2; AlphaScreen AMA1-biotinylated RON2 peptide binding; Potency, µM (highest dose often 58.2 µM), for inactives: at the top dose activity change, negative = inhibition, hits mostly inhibitors; 360,000 tested, 0.2% active; AID 720542;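 further: potency means the concentration at half of the fitted maximal effect; 0% = vehicle wells and -100% = peptide control; nearly all actives have a fitted effect of over 45% in size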
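AMA1 (3D7) with his tag at 25 nM final met compounds first, then biotinylated RON2 peptide at 25 nM; detection used donor plus acceptor beads, 10 µg/mL apiece, read by AlphaScreen after 30 min at room temperature.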
Shiga toxin inh: blocks Shiga toxin action in Vero cells | Vero cells, Shiga toxin protein synthesis inhibition reporter | inhibition, % at 38.7 µM | 290,000 tested, 9.2% active | AID 2315; in the data active means inhibition mostly above about 28%, no sharp cut-off; inactive means mostly below about 43%; further: 0% is about no effect
AmpC inh no detg: blocks E. coli AmpC beta-lactamase in detergent-free assay; P00811; AmpC nitrocefin hydrolysis, absorbance 480 nm, 0.0001% Triton; Potency, µM (highest dose often 57.1 µM), for the others: at the top dose activity change, negative = inhibition, hits mostly inhibitors; 330,000 tested, 0.52% active; AID 485341;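 further: potency means the concentration at half of the fitted maximal effect; plate controls were no compound for no effect and no enzyme for full effect; nearly all actives have a fitted effect of over 20% in size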
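20 mM phosphate pH 7.0 + 0.01% (detergent screen) or 0.0001% Triton X-100; 5.3 nM AmpC reagent; cpd preinc 15 min RT; nitrocefin (800 uM stock) to start; A480 q20 s × 4 min; Activity was normalised to no-enzyme and no-compound control wells.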
Starred values were filed as active, the others as inactive; ? = inconclusive; · = not tested or not shown; + = active, no number; [ ] = dose if it differs, or a comment. Only a selection was taken, and hits are over-represented in it overall. Unless noted, the call rests on the fitted dose curve; in most records, active means well fitted curve in the direction sought with a large enough effect; inconclusive means small, poorly fitted or top-dose-only effect, or another doubt; inactive means no such curve, though single readings can be large; an effect the other way counts as inactive or inconclusive.

SMILES	CHX counter	SARS PLpro yeast	AmpC detergent	AMA1 RON2 block	Shiga toxin inh	AmpC inh no detg
COc1ccc(/C=c2\s/c(=C\C(=O)C(C)(C)C)[nH]c2=O)cc1O	15*	-1%	3%	44%	7	-29%
Cc1ccc(-c2ocnc2C(=O)Nc2nc(C)cs2)cc1	72*	0%	9%	16%	·	-10%
O=S(=O)(Nc1cccc(S(=O)(=O)N2CCCC2)c1)c1ccccc1F	·	-4%	·	20%	·	-26%
COC(=O)C1=C(CN2CCCc3ccccc32)NC(=O)NC1c1ccc(F)cc1 (stereo not given)	20	-3%	-9%	-4%	101*	3%
C=CCNc1oc(COc2ccc(C)cc2)nc1C#N	25*	0%	-8%	17%	136*	0%
Cc1ccc(S(=O)(=O)C(CNC(=O)C(=O)NCCc2ccccc2)c2ccco2)cc1 (stereo not given)	·	·	-1%	·	·	·
O=C(/C=C/c1ccccc1)Oc1ccc(C(=S)N2CCOCC2)cc1	15	-4%	2%	-16%	-5	-13%
Cc1ccc(C(=O)/C=C/c2ccc3ncccc3c2)cc1	48*	-12%	?	-5%	47*	50%
CC(C)CN(C(=O)CCc1ccccc1)c1c(N)n(CC(C)C)c(=O)[nH]c1=O	0	-7%	-18%	1%	-10	-15%
CC(=O)c1ccc(NC(=O)[C@@H]2CCCN2C(=O)OC(C)(C)C)cc1	51*	1%	-1%	3%	87*	-15%
c1ccc2c(c1)CCN(c1nc3cc4c(cc3s1)OCCO4)C2	34*	-37%	0%	-25%	15	-8%
CCOc1ccc(NC(=O)c2ccccc2SC)cc1	50*	-3%	3%	9%	59*	-26%
CC(C)(C)OC(=O)N[C@@H](Cc1ccccc1)c1nnc(S(=O)(=O)Cc2ccccc2)o1	42	-42%	18µM*	·	17	?
COc1ccc2c(c1)[C@@]13CCC=C[C@H]1[C@@H](C2)NCC3	·	·	?	3%	·	-22%
Cc1cccc(NC(=O)CSc2ccc(-c3cccnc3)nn2)c1	-1	-3%	1%	20%	-13	0%
O=C(O)c1ccccc1C(=O)Nc1ccc(-c2csc(-c3ccccc3)n2)cc1	54*	8%	2%	-21%	73*	-19%
C=CCNC(=S)NC(=O)c1oc2ccccc2c1C	32	-1%	8%	-4%	35	-22%
Cc1ccc(C(=O)OCC(=O)N2CCOCC2)c(C)c1	18*	1%	?	4%	39	1%
O=C(Nc1ccccc1)C1=C[C@H](c2ccc(C(F)(F)F)cc2)C[C@H](OCc2ccc(CO)cc2)O1	2	0%	0%	-2%	8	2%
O=C(c1ccccc1-c1nc(-c2ccc(Cl)cc2)no1)N1CCCC1	45*	3%	-8%	0%	74*	94%
C/C(CC(=O)NCc1ccccc1Cl)=N/NC(=O)c1ccccn1	25*	-2%	-15%	84%	79*	-27%
Oc1oc(-c2ccccc2)nc1C=Nc1cccc2ccccc12	20*	-15%	-10%	44%	26	-49%
CC(=O)c1cccc(NC(=O)CCC(=O)c2ccc(F)cc2)c1	16	2%	-3%	3%	17	-22%
CCOC(=O)c1cn[nH]c1NC(=S)Nc1ccc(OC)cc1	17	-2%	-6%	89%	1	-25%
Cc1ccc(O)c(CNc2cnc3ccccc3c2)c1	11	?	-7%	-5%	·	-47%
SMILES	CHX counter	SARS PLpro yeast	AmpC detergent	AMA1 RON2 block	Shiga toxin inh	AmpC inh no detg
O=C(NCc1ccccc1)c1cccc(S(=O)(=O)NCc2ccccc2)c1	-2	9%	-12%	11%	-6	-35%
COC(=O)CN1C(=O)[C@H]2[C@@H](c3ccc(C)o3)N3C(=O)CN(Cc4ccccc4)C(=O)[C@@]3(Cc3ccccc3)[C@H]2C1=O	-1	-5%	-8%	38%	-5	66%
Clc1ccc(OCCCCSc2ncccn2)cc1	12	-2%	-1%	36%	20	-22%
CC(C)(C)c1nc2scc(-c3cccs3)c2c(=O)o1	3	-11%	-7%	8%	1	-35%
Cc1ccc(-c2nc3ccccc3s2)cc1NC(=S)NC(=O)c1ccccc1	34*	5%	-12%	-3%	187*	-29%
O=C(CSc1ncn[nH]1)Nc1ccc(OCc2ccccc2)cc1	34*	-1%	-2%	11%	145*	-45%
